Source: PubChem BioAssay AID1918 (Vanderbilt High Throughput Screening Facility, 2009)
Out of some 130,000 compounds screened, about 2,500 (1.9%) were called active.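 How the source made its calls: active means signal ratio slope over the read window, or its plate-corrected B-score, at least 3 SD from the plate mean, either direction; inactive means the rest.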 The sample as a whole holds a higher share of actives than the screen did.

Target: ATP-sensitive inward rectifier potassium channel 1 (Homo sapiens) (UniProt P48048)
Experiment: Kir1.1 channel activity modulation, library screen – cell-based, thallium flux, MLSMR library, primary screen (AID 1918);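 further: B-score of the F/F0 ratio slope over 7 to 12 s after thallium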
Conditions: Tet-inducible ROMK, thallium flux fluorescence; at 10 µM; actives lie on both sides

Sequence of ATP-sensitive inward rectifier potassium channel 1 (Homo sapiens) (P48048 whole entry, looked up): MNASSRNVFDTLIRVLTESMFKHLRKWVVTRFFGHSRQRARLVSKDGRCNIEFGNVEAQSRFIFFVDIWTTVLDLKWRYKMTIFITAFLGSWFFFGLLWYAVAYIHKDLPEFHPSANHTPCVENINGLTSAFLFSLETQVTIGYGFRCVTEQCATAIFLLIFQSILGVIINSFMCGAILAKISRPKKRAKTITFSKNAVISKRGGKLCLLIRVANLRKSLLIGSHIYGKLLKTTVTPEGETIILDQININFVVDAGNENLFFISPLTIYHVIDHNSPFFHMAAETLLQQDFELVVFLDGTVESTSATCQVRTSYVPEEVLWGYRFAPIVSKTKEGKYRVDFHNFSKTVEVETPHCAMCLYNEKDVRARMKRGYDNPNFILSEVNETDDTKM

| Structure (SMILES) | B-score |
| --- | --- |
| COc1cc2c(cc1O)C(SC)=NC(C)(C)C2 | -6.55 (active) |
| Cc1ccc(CNC(=O)CC2Sc3ccccc3NC2=O)cc1 (stereo not drawn) | 1.17 (active) |
| COc1ccc(CCNC(=O)COC(=O)/C=C/c2cccs2)cc1OC | -0.931 (inactive) |
| CCN(CCn1cccn1)Cc1cn[nH]c1-c1ccc(OC)cc1F | 0.488 (inactive) |
| COc1cccc2c(N/N=C/c3ccco3)cc(C)nc12 | -0.776 (inactive) |
| O=C(CN1C(=O)NC2(CCCCCC2)C1=O)NC1CC1 | -0.159 (inactive) |
| C=CCOC(=O)C1=C(C)N=C2SCCC(=O)N2C1/C=C/c1ccccc1OC (stereo not drawn) | -2.24 (inactive) |
| Cc1ccccc1NC(=S)NNC(=O)c1cccc(Br)c1 | -1.36 (inactive) |
| Cc1ccc(OCC(=O)NNC(=S)NCc2ccccc2)cc1 | 0.804 (inactive) |
| O=C(/C=C/c1c(F)cccc1Cl)Nc1nn[nH]n1 | -0.796 (inactive) |
| CCOc1ccc2cc(C#N)c(SCC(=O)OC)nc2c1 | -0.501 (inactive) |
| C=CCn1c(COc2ccc(F)cc2)nnc1SCC(=O)Nc1cccc(S(N)(=O)=O)c1 | 0.118 (inactive) |
| Cc1ccc(S(=O)(=O)Nc2nc(N)n(-c3ccccc3)n2)cc1 | 0.00772 (inactive) |
| O=C(NCCCN1CCOCC1)c1ccccc1NS(=O)(=O)c1ccc(F)cc1 | 0.243 (inactive) |
| Cn1nc(C(F)(F)F)c2cc(C(=O)N3CCOCC3)sc21 | 1.3 (inactive) |
| CCn1c(/C=C/Nc2ccccc2)[n+](CC)c2ccc(C(=O)OCC(F)(F)F)cc21 | -3.51 (active) |
| COc1ccccc1C(=O)N1CC2(C)CC1CC(C)(C)C2 (stereo not drawn) | -0.0792 (inactive) |
| COc1cccc(NC(=O)CC2C(=O)NCCN2C(=S)Nc2ccc(F)cc2)c1 (stereo not drawn) | -0.0401 (inactive) |
| O=C(CN1CCC(O)(c2ccccc2)CC1)Nc1ccc2c(c1)OCCO2 | 0.414 (inactive) |
| S=c1[nH]nc(-c2cccnc2)n1/N=C/C(Cl)=C\c1ccccc1 | -3.13 (active) |
| CCCCOCCCNC(=O)c1ccccc1OCC | -0.181 (inactive) |
| CCCN(CCC)CC(O)COc1ccccc1C(=O)Nc1ccccc1 (stereo not drawn) | -3.37 (active) |
| CC(C)C(c1nnnn1Cc1ccccc1)N1CCC(C(N)=O)CC1 (stereo not drawn) | 0.519 (inactive) |
| N#C/C(C(=S)Nc1ccccc1)=C1/NN=C(N2CCOCC2)N1c1ccccc1 | 0.219 (inactive) |
| COc1ccc(S(=O)(=O)NCC2CCCN(C(=O)c3occc3C)C2)cc1 (stereo not drawn) | -0.286 (inactive) |
| C/C(=N/NC(=O)CSc1ccccn1)c1ccc([N+](=O)[O-])cc1 | -0.494 (inactive) |
| Cc1cccc(-n2c(C)cc(/C=N/NC(N)=S)c2C)c1 | 2.21 (inactive) |
| O=S(=O)(c1ccc2c(c1)OCCO2)N1CCc2ccccc21 | 0.399 (inactive) |
